Among the data in PubChem BioAssay (NCI) are growth values, retold here.

This is part of a sample that, as a whole, favours compounds with a hit. Of some 83,000 tested, about 20% had one in any assay.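 Percent growth is the endpoint: 0 to 100 indicates growth inhibition (40 means 60% inhibition), 0 means no net growth, and negative values indicate cell death.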 Unmarked numbers belong to inactive results.

The test system of this assay is TK-10 renal. In words: NCI-60 one-dose screen, 48 h (100 = growth as untreated, 0 = no growth, -100 = all killed). To be noted: 10 µM unless noted. Here is the method:
Growth inhibition of the TK-10 human tumor cell line is measured as a screen for anti-cancer activity. Cells are grown in 96 well plates and exposed to the test compound for 48 hours. Compounds are tested at a single concentration, which is 10^-5 M for most compounds. The reported endpoint is percent growth (GI% or GIPRCNT), where numbers from 0 - 100% represent growth inhibition, and numbers from -100% - 0 represent cell death. For example, a value of 40 represents 60% growth inhibition. A value of 0 means no net growth occurred over the course of the experiment. A value of -40 indicates 40% of cells at the beginning of the experiment died by the end of the experiment. A value of -100 means all cells are dead at the end of the experiment.
NCI-60 Human Tumor Cell Lines Screen was performed using the standard one-dose NCI protocol, which is described in more detail at https://dtp.cancer.gov/discovery_development/nci-60/default.htm.
Compounds with GIPRCNT values below 10 were considered active. Activity score was based on GIPRCNT using the following formula: […]
Score is 0 for GIPRCNT values of 100 or above, 50 for GIPRCNT values of 0, and 100 for GIPRCNT values of -100.
On to `COc1ccc(-c2nc3ccc(-c4nnc(SCC(=O)Nc5ccc(C(C)=O)cc5)o4)cc3[nH]2)cc1`, for which the growth is 116%.

Turning to `Nc1cc(-c2c[nH]c3ccccc23)nc2cc(-c3c[nH]c4ccccc34)nn12`, the growth is 89.4%.

For `CCCSc1nc(Nc2ccc(/C(C)=N\NC(N)=S)cc2)c(C#N)c(-c2ccc(OC)cc2)n1`, the growth is 33.4%.

Regarding `CN1CCN(Cc2ccc(NC(=O)c3cncc(C#Cc4cnc5[nH]ncc5c4)c3)cc2C(F)(F)F)CC1`, the growth was 49.7%.

Turning to `CS(=O)(=O)Nc1ccc(-c2nn(-c3ccc(S(C)(=O)=O)cc3)cc2/C=C/C(=O)c2ccc(NC(=O)CO[N+](=O)[O-])cc2)cc1`, the growth was 112%.

As for `Cc1sc2nc(NCc3ccccc3Cl)[nH]c(=O)c2c1C`, the growth was 112%.

With `C=CCn1c(SCC(=O)c2ccc(Br)cc2)nnc1-c1c[nH]c2ccccc12`, the growth is 134%.

`CS(=O)(=O)c1ccc(-n2cc(/C=C/C(=O)c3ccc(NC(=O)CO[N+](=O)[O-])cc3)c(-c3ccc(Cl)cc3)n2)cc1`: the growth was 111%.

For the molecule `COc1ccc(-c2nc3ccc(-c4nnc(SCC(=O)Nc5ccc(C(=O)/C=C/c6ccccc6)cc5)o4)cc3[nH]2)cc1OC`, the growth was 133%.

On to `Cc1cc(=O)oc2cc(OCCCOc3ccc(/C=C/C(=O)Nc4ccc(Cl)cc4)cc3)ccc12`, for which the growth was 118%.

Regarding `COc1ccc([C@@H]2c3[nH]c4ccccc4c3CC3C(=O)N(C4CCN(Cc5c(F)cccc5F)CC4)CC(=O)N32)c(OC)c1` (stereo not given in full), the growth was 63.5% [5.26 µM].

As for `N#Cc1ccc(C(=O)CSc2nc(Nc3ccc(S(N)(=O)=O)cc3)c3ccccc3n2)cc1`, the growth was 110%.

`COC(=O)C1CCCN(S(=O)(=O)/N=C2\NC(=O)NC2=C(Cl)Cl)C1` (stereo not given): the growth was 74.6%.

Turning to `COc1cc(OC)c(S(=O)(=O)NNC(=O)c2ccncc2)cc1C(=O)/C=C/c1ccc(C)cc1`, the growth was 145%.

With `COc1cc(N=Cc2sc(Nc3nccs3)nc2O)cc(OC)c1OC`, the growth is 224%.

Turning to `C/C(=C(/c1ccc(Cl)cc1)c1ccc(OCCN)cc1)c1ccc(C)cc1`, the growth is 116%.

`CCCC(=O)NC(c1cccc(N(C)C)c1)c1cc(C)c2cccnc2c1O` (stereo not given): the growth is 84.9%.

On to `Fc1ccc(-c2nc(C(Cl)Cl)nc3cc(-c4ccccc4)nn23)cc1`, for which the growth is 30.3%.

For `C/C(=N\NC(N)=O)c1c(O)sc(=O)[nH]c1=O`, the growth is 110%.

As for `CCN1CCN(/C(=N\c2sc(-c3ccccc3)nc2-c2ccccc2)c2ccccc2)CC1`, the growth is 94.1%.

In the case of `Cc1ccc(CNS(=O)(=O)/N=C2\NC(=O)NC2=C(Cl)Cl)cc1`, the growth was 48.8%.

As for `CCN(CC)c1ccc(C=O)c(OCc2cn(CC(=O)Nc3ccc(Cl)cc3)nn2)c1`, the growth was 83.8%.

On to `Cn1ccnc1C(=O)/C=C/c1ccc(NC(=O)Nc2ccc(F)cc2)cc1`, for which the growth is 106%.

For `COc1cc(/C=C/C(=O)c2cc(OC)c(OC)c(OC)c2)ccc1OCc1ccc(F)cc1`, the growth is 159%.

For `CCOC(=O)c1csc(NC(=O)CSc2nc3sc4c(c3c(=O)n2-c2ccc(Cl)cc2)CCCC4)n1`, the growth was 125%.

`Clc1ccc(-c2cn3cc(Cc4ccc(Cl)c(Cl)c4)sc3n2)cc1`: the growth was 112%.

Consider `CCCCCCNC(=O)Oc1ccc(/C(=C(/C)c2ccccc2)c2ccc(OCCN3CCCCCC3)cc2)cc1`, for which the growth was 104%.

Regarding `O=C(c1ccc(O)cc1)C1[C@H](c2ccc(Cl)cc2)[C@@H](c2ccccc2)NC12C(=O)Nc1ccc(Cl)cc12` (stereo not given in full), the growth was 66.9%.

In the case of `COc1cc(/C=C/C(=O)c2ccc(C)cc2)ccc1Oc1nc(NCCO)nc(N2CCOCC2)n1`, the growth was 125%.

For the molecule `O=C1c2c(c3c4cccnc4[nH]c3c3ccc4ccccc4c23)C(=O)N1CCO`, the growth is 127%.

As to `COc1ccc(C(=O)/C=C/c2ccc(OCc3ccc(Cl)cc3)c(OC)c2)cc1OC`, the growth was 110%.

As for `Cc1cc(C(NC(=O)CCCCCNc2cccc3c2C(=O)N(C2CCC(=O)NC2=O)C3=O)c2cccnc2)c(O)c2ncccc12` (stereo not given), the growth is 19.2%.

With `O=[N+]([O-])c1ccc(O)c2ncccc12`, the growth was 55.6%.

Regarding `O=C(N/N=C/c1ccc([N+](=O)[O-])s1)c1[nH]c2ccc(Br)cc2c1-c1ccccc1`, the growth was 83.3%.

With `O=C(CSc1nc2sc3c(c2c(=O)n1-c1ccc(Cl)cc1)CCCC3)NNC(=O)Nc1cccc(C(F)(F)F)c1`, the growth was 48.3%.

For the molecule `Cc1[nH]nc2ncc(C#Cc3cncc(C(=O)Nc4ccc(CN5CCN(C)CC5)c(C(F)(F)F)c4)c3)cc12`, the growth was 27.8%.

Take `COC(=O)C(Cc1ccccc1)NS(=O)(=O)/N=C1\NC(=O)NC1=C(Cl)Cl` (stereo not given): the growth is 118%.

Turning to `COC(=O)c1ccc(NC(=S)N2CCc3ccc([N+](=O)[O-])cc3C2)cc1O`, the growth is 137%.

Turning to `CC(=O)Nc1cc(F)cc(-c2ccc3[nH]cc(-c4ccccc4)c3n2)c1`, the growth is 48.6%.

As for `COc1cccc(NC2=CC(=O)C(C)=C(C)C2=O)c1`, the growth was 135%.
